Data published in PubChem BioAssay (Tox21).
“And” between values parts separate entries of the source, which are not always exact repeats. Identical values can stand only once. Records with an inconclusive call do not appear. A call without a number means that no potency is given here. More than one record can exist for a structure, and the calls need not agree. The source made the active and inactive calls. Unless noted, calls follow the shape of the dose curve; as a rule, active = well fitted curve in the direction sought with a large enough effect in the repeat runs; inconclusive = weak or mixed curves; inactive = no such curve, though single readings can be large; an effect the other way counts as inactive or inconclusive.

Legend:
[1] = qHTS assay to identify small molecule agonists of the estrogen receptor alpha (ER-alpha) signaling pathway in the presence of an antagonist - cell viability counter screen (AID 1259386);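 also: cells exposed to compounds for 22 h at 37 °C before the viability read; nearly all actives have a fitted effect of over 30% in size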; also: potency is read from the fitted curve at half-maximal effect
In short: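 Cell viability in VM7Luc4E2 cells (endogenous full-length ER-alpha) measured by CellTiter-Fluor fluorescence in the same wells as the luciferase screen. Cells pre-cultured 5 days in charcoal-stripped serum, then treated 22 h with compounds at 15 concentrations plus 10.0nM ICI-182,780.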

[2] = target: Progesterone receptor (Homo sapiens) (UniProt P06401); experiment: qHTS assay to identify small molecule agonists of the progesterone receptor (PR) signaling pathway (AID 1346784; calls by dose curve; also: nearly all actives have a fitted effect of over 30% in size)
In short: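 HEK 293T PR-UAS-bla reporter cells, 2% charcoal-stripped FBS; 6 hr settle at 37C/5% CO2, compound (DMSO) 16 hr, LiveBLAzer B/G FRET substrate 2 hr RT, fluorescence intensity read.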

[3] = target: Progesterone receptor (Homo sapiens) (UniProt P06401); experiment: qHTS assay to identify small molecule antagonists of the progesterone receptor (PR) signaling pathway (AID 1346795; active = well fitted inhibition curve with a large enough effect in the signal ratio in the repeat runs, not every such curve was filed as active; the % refers to the signal ratio; also: potency is read from the fitted curve at half-maximal effect)
In short: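 Beta-lactamase reporter, HEK293T PR-UAS-bla line; 2% charcoal-stripped FBS; 6 hr pre-incubation, 37C/5% CO2. Compound + R5020 1 nM final, 16 hr. LiveBLAzer B/G FRET substrate, 2 hr RT; fluorescence intensity read.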

[4] = qHTS assay to identify small molecule antagonists of the progesterone receptor (PR) signaling pathway - cell viability counter screen (AID 1346798); also: nearly all actives have a fitted effect of over 50% in size; also: potency is read from the fitted curve at half-maximal effect
In short: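 Luminescence readout (CellTiter-Glo, 30 min, RT) of viability in PR-UAS-bla HEK293T cells exposed to compound and R5020 agonist for 16 hr at 37C, 5% CO2; run in the same wells as the beta-lactamase reporter read.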

[5] = qHTS assay to identify small molecule agonists of the progesterone receptor (PR) signaling pathway - cell viability counter screen (AID 1346799; calls by dose curve; also: nearly all actives have a fitted effect of over 45% in size; also: potency is read from the fitted curve at half-maximal effect)
In short: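 HEK293T PR-UAS-bla, 3,000 cells/well, 2% charcoal-stripped FBS; 6 h settle, compound 16 h at 37C/5% CO2; LiveBLAzer 2 h RT, then CellTiter-Glo 30 min RT, luminescence read.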

[6] = qHTS assay to identify small molecule antagonists of the TGF-beta/Smad signaling pathway - cell viability counter screen (AID 1346824); also: nearly all actives have a fitted effect of over 50% in size
In short: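 SBE-bla HEK 293T cells, incubated overnight, then compound plus 0.25 ng/mL TGF-beta1 (stock added) for 5 hr at 37 C. Viability was read in the same wells by CellTiter-Glo luminescence after 30 min at room temperature.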

[7] = qHTS assay to identify small molecule agonists of the TGF-beta/Smad signaling pathway - cell viability counter screen (AID 1346829); also: top concentration of the series differs between compounds; nearly all actives have a fitted effect of over 45% in size
In short: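 In parallel with the Smad reporter read, viability of HEK 293T cells stably carrying SBE-bla is quantified by ATP luminescence following 5 hr compound treatment.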

[8] = qHTS assay to identify small molecule agonists of the TGF-beta/Smad signaling pathway (AID 1346859; active = well fitted activation curve with a large enough effect in the signal ratio in the repeat runs, not every such curve was filed as active; the % refers to the signal ratio; also: series mostly up to about 77 µM)
In short: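 Read-out: fluorescence at 460 and 530 nm (405 nm excitation) after a 2 hr room-temperature incubation with beta-lactamase FRET substrate. SBE-bla HEK 293T cells had been treated with test compounds for 5 hr at 37 C.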

[9] = target: Thyrotropin-releasing hormone receptor (Homo sapiens) (UniProt P34981); experiment: qHTS assay to identify small molecule antagonists of the thyrotropin-releasing hormone receptor (TRHR) signaling pathway (AID 1346877; active = well fitted inhibition curve with a large enough effect in the repeat runs, not every such curve was filed as active; also: series mostly up to about 51 µM)
In short: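 TRHR-expressing HEK293 cells loaded with calcium dye for 2 h at 37 C; compounds pre-incubated 5 min at room temperature before TRH challenge at 1 nM final. Intracellular calcium fluorescence read kinetically for 3 min; 15 concentrations in triplicate.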

[10] = target: Thyrotropin-releasing hormone receptor (Homo sapiens) (UniProt P34981); experiment: qHTS assay to identify small molecule agonists of the thyrotropin-releasing hormone receptor (TRHR) signaling pathway (AID 1346891; calls by dose curve; also: series mostly up to about 58 µM)
In short: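 HEK293/TRHR cells, 1500 per well, 18 h 37 °C; Ca dye 2 h 37 °C; pin-tool compound addition (agonist mode); kinetic fluorescence 3 min, 1 s reads; 15 concentrations, triplicate.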

[11] = Human pregnane X receptor (PXR) small molecule agonists, qHTS cell viability counter screen (AID 1346977); also: nearly all actives have a fitted effect of over 50% in size; also: potency is read from the fitted curve at half-maximal effect
In short: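 Fluorescence read-out (CellTiter-Fluor) of viability in PXR-Luc HepG2 cells, multiplexed with the luciferase agonist read. Compounds in DMSO added after 5hr plating; 24hr total exposure at 37C, 5% CO2.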

[12] = Caspase-3/7 induction in HepG2 cells by small molecules, qHTS assay (AID 1346978); also: nearly all actives have a fitted effect of over 15% in size; also: potency is read from the fitted curve at half-maximal effect
In short: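 Wild-type HepG2 cells, 2,000/well, settled 5 hr at 37 C and 5% CO2, then compound-treated for 17 hr; caspase-3/7 activity read by luminescent Caspase-Glo 3/7 after 30 min at room temperature.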

[13] = Caspase-3/7 induction in CHO-K1 cells by small molecules, qHTS cell viability counter screen (AID 1346979); also: nearly all actives have a fitted effect of over 35% in size; also: potency is read from the fitted curve at half-maximal effect
In short: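 CHO-K1 wt, 1,500 cells/well; 5hr pre-incubation 37C/5% CO2; compound pin transfer (DMSO); 16hr exposure; CellTiter-Fluor added, 1hr, fluorescence read.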

[14] = Caspase-3/7 induction in CHO-K1 cells by small molecules, qHTS assay (AID 1346980); also: nearly all actives have a fitted effect of over 15% in size; also: potency is read from the fitted curve at half-maximal effect
In short: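 Wild-type CHO-K1 cells exposed to compounds for 17hr at 37 C, 5% CO2. Caspase-3/7 activity then measured by Caspase-Glo 3/7 luminescence after 30min at room temperature.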

[15] = Caspase-3/7 induction in HepG2 cells by small molecules, qHTS cell viability counter screen (AID 1346981); also: nearly all actives have a fitted effect of over 30% in size; also: potency is read from the fitted curve at half-maximal effect
In short: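 Wild-type HepG2 cells, 2,000/well, settled 5 hr at 37 C, 5% CO2 before compound addition. Viability read by CellTiter-Fluor fluorescence, reagent added after 16 hr compound exposure, then 1 hr at 37C, in the same wells as the caspase read.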

[16] = target: Acetylcholinesterase (Homo sapiens) (UniProt P22303); experiment: Acetylcholinesterase (AChE) small molecule antagonists: colormetric cell-based qHTS assay (AID 1347395; calls by dose curve; also: nearly all actives have a fitted effect of over 30% in size)
In short: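 SH-SY5Y cells; cpd 30 min 37 C; + DTNB/acetylthiocholine, 90 min 37 C; colorimetric thiocholine read; qHTS.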

[17] = target: Nuclear receptor subfamily 1 group I member 2 (Rattus norvegicus) (UniProt Q9R1A7); experiment: Rat pregnane X receptor (rPXR) activation by small molecules, qHTS assay (AID 1346983); conditions: rPXR luciferase reporter cells, One-Glo luminescence, 24 h; stronger effect = higher value; also: nearly all actives have a fitted effect of over 20% in size
In short: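 Cell-based rPXR activation assay: rPXR cells, 2,000 per well, rested 5hr at 37 C, then exposed to compounds in DMSO for 24 hr at 37 C. Luciferase activity read by One-Glo luminescence after 30 min at room temperature.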

[18] = target: Nuclear receptor subfamily 1 group I member 2 (Homo sapiens) (UniProt O75469); experiment: Human pregnane X receptor (PXR) small molecule agonists, qHTS assay (AID 1346982); also: nearly all actives have a fitted effect of over 35% in size; also: potency is read from the fitted curve at half-maximal effect
In short: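 PXR-Luc HepG2 reporter cells (CYP3A4-driven luciferase) in 5% charcoal-stripped FBS medium, plated 5 h before compound addition, then treated 24 h at 37C. Luciferase read by ONE-Glo luminescence after 30 min at room temperature.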

Progesterone receptor (Homo sapiens), sequence (P06401 whole entry, looked up): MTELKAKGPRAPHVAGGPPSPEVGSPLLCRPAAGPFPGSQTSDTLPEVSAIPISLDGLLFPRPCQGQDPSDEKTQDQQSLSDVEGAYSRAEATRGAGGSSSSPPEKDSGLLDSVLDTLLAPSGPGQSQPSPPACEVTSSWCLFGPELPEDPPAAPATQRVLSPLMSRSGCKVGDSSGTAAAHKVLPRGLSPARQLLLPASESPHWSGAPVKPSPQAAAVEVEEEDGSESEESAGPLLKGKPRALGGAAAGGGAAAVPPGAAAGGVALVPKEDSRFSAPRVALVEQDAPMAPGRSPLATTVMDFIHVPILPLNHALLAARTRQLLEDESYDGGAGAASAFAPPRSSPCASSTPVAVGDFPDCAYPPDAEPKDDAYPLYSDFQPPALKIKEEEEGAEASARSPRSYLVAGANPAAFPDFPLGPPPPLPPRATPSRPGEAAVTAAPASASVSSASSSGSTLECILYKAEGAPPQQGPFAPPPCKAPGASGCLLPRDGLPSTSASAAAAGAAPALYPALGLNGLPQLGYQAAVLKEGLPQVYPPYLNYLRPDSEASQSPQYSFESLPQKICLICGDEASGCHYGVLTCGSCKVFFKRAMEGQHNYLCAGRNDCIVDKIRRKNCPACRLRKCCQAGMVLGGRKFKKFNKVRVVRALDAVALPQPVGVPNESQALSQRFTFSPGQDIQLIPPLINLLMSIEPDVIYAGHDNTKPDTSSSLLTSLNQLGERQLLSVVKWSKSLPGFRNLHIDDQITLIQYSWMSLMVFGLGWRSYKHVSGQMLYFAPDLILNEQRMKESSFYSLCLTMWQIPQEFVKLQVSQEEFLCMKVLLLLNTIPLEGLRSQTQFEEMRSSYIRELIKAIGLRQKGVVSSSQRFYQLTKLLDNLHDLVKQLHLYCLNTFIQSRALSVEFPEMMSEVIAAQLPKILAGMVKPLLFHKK
Acetylcholinesterase (Homo sapiens), sequence (P22303 whole entry, looked up): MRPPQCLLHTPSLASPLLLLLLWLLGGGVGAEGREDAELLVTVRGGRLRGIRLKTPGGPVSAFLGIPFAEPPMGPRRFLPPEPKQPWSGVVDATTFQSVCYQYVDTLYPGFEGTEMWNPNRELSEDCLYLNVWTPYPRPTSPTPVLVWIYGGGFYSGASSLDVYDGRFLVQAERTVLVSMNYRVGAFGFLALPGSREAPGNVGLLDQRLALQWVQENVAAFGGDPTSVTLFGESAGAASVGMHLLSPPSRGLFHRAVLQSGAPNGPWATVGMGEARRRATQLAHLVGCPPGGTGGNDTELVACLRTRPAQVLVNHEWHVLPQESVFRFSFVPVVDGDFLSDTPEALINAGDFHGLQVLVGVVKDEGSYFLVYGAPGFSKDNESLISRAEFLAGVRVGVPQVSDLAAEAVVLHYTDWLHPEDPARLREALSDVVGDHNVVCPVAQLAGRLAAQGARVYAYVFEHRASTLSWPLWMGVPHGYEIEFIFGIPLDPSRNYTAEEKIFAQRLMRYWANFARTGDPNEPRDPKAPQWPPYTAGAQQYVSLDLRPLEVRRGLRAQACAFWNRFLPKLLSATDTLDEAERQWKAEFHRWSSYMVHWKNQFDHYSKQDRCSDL
Thyrotropin-releasing hormone receptor (Homo sapiens), sequence (P34981 whole entry, looked up): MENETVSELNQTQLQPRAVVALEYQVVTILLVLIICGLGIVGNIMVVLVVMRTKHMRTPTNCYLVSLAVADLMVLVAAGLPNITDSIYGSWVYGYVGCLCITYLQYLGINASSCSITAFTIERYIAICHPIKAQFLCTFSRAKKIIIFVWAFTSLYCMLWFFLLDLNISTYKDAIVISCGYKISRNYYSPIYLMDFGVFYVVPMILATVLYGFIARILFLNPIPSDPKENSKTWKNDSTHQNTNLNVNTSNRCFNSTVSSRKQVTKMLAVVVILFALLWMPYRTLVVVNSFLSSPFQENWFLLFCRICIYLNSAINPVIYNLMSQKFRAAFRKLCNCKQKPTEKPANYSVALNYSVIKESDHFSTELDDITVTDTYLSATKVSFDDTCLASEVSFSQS
Nuclear receptor subfamily 1 group I member 2 (Homo sapiens), sequence (O75469 whole entry, looked up): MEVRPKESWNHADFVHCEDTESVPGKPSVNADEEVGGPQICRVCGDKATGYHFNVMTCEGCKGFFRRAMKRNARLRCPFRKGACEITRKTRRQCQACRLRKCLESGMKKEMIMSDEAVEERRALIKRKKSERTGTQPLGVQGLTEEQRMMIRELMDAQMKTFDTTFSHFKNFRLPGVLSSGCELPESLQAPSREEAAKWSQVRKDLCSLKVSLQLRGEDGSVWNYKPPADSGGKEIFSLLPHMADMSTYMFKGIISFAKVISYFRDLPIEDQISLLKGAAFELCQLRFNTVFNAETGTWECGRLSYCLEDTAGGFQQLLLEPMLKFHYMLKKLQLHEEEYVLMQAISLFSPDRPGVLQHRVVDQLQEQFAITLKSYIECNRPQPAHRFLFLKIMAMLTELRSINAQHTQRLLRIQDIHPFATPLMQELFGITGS
Nuclear receptor subfamily 1 group I member 2 (Rattus norvegicus), sequence (Q9R1A7 whole entry, looked up): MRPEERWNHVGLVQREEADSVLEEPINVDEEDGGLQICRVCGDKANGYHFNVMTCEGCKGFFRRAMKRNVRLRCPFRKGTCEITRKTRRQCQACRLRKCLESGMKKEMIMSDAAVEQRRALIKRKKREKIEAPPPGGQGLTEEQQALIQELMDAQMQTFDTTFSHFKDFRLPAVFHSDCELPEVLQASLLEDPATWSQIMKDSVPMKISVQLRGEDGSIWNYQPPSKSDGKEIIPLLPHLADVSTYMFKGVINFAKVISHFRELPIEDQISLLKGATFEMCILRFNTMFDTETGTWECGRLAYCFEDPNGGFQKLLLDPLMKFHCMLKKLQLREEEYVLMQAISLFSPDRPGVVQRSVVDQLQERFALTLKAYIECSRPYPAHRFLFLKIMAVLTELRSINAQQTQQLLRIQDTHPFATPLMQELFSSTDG

## C=CC(=O)OCC(CC)(COC(=O)C=C)COC(=O)C=C
[1]
  Potency: 70.4 µM (active) and 43.3 µM (active)
[2]
  Potency: inactive
[3]
  Potency: 25 µM (active) and 17.2 µM (active)
[4]
  Potency: 56 µM (active) and 43.3 µM (active)
[5]
  Potency: 70.4 µM (active) and 24.3 µM (active)
[6]
  Potency: inactive
[7]
  Potency: inactive
[8]
  Potency: inactive
[9]
  Potency: inactive
[10]
  outcome: inactive
[11]
  Potency: 31.6 µM (active) and 30.6 µM (active)
[12]
  Potency: 25 µM (active) and 24.3 µM (active)
[13]
  Potency: 4.99 µM (active) and 4.86 µM (active)
[14]
  Potency: 4.86 µM (active)
[15]
  Potency: 35.3 µM (active) and 24.3 µM (active)
[16]
  Potency: inactive

## ClCc1ccccn1
[1]
  Potency: inactive
[2]
  Potency: inactive
[3]
  Potency: inactive
[4]
  Potency: inactive
[5]
  Potency: inactive
[6]
  Potency: inactive
[7]
  Potency: inactive
[8]
  Potency: inactive
[9]
  Potency: inactive
[10]
  outcome: inactive
[11]
  Potency: inactive
[12]
  Potency: inactive
[13]
  Potency: inactive
[14]
  Potency: inactive
[15]
  Potency: inactive
[16]
  Potency: inactive

## CN(C)P(=O)(N(C)C)N(C)C
[1]
  Potency: inactive
[2]
  Potency: inactive
[3]
  Potency: inactive
[4]
  Potency: inactive
[5]
  Potency: inactive
[6]
  Potency: inactive
[7]
  Potency: inactive
[8]
  Potency: inactive
[9]
  Potency: inactive
[10]
  outcome: inactive
[11]
  Potency: inactive
[12]
  Potency: inactive
[13]
  Potency: inactive
[14]
  Potency: inactive
[15]
  Potency: inactive
[16]
  Potency: inactive

## NC(=O)CN1CCCC1=O
[1]
  Potency: inactive
[2]
  Potency: inactive
[3]
  Potency: inactive
[4]
  Potency: inactive
[5]
  Potency: inactive
[6]
  Potency: inactive
[7]
  Potency: inactive
[8]
  Potency: inactive
[9]
  Potency: inactive
[10]
  outcome: inactive
[11]
  Potency: inactive
[12]
  Potency: inactive
[13]
  Potency: inactive
[14]
  Potency: inactive
[15]
  Potency: inactive
[17]
  max activation: -4.89% (inactive)
[16]
  Potency: inactive

## Cl
[1]
  Potency: inactive
[2]
  Potency: inactive
[3]
  Potency: inactive
[4]
  Potency: inactive
[5]
  Potency: inactive
[6]
  Potency: inactive
[7]
  Potency: inactive
[8]
  Potency: inactive
[11]
  Potency: inactive
[12]
  Potency: inactive
[13]
  Potency: inactive
[14]
  Potency: inactive
[15]
  Potency: inactive

## CN(C)c1nc(=O)n(C2CCCCC2)c(=O)n1C
[1]
  Potency: inactive
[2]
  Potency: inactive
[3]
  Potency: inactive
[4]
  Potency: inactive
[5]
  Potency: inactive
[6]
  Potency: inactive
[7]
  Potency: inactive
[8]
  Potency: inactive
[9]
  Potency: inactive
[10]
  outcome: inactive
[11]
  Potency: inactive
[12]
  Potency: inactive
[13]
  Potency: inactive
[14]
  Potency: inactive
[15]
  Potency: inactive
[16]
  Potency: inactive

## CN(C)c1ccccc1
[1]
  Potency: inactive
[2]
  Potency: inactive
[3]
  Potency: inactive
[4]
  Potency: inactive
[5]
  Potency: inactive
[6]
  Potency: inactive
[7]
  Potency: inactive
[8]
  Potency: inactive
[9]
  Potency: inactive
[10]
  outcome: inactive
[11]
  Potency: inactive
[12]
  Potency: inactive
[13]
  Potency: inactive
[14]
  Potency: inactive
[15]
  Potency: inactive
[16]
  Potency: inactive

## OCCOCCO
[1]
  Potency: inactive
[2]
  Potency: inactive
[3]
  Potency: inactive
[4]
  Potency: inactive
[5]
  Potency: inactive
[6]
  Potency: inactive
[7]
  Potency: inactive
[8]
  Potency: inactive
[11]
  Potency: inactive
[12]
  Potency: 31.5 µM (active) and inactive
[13]
  Potency: 7.92 µM (active) and inactive
[14]
  Potency: inactive
[15]
  Potency: inactive
[18]
  Potency: 62.9 µM (active) and inactive
[16]
  Potency: inactive

## CS(=O)(=O)NC(=O)c1cc(Oc2ccc(C(F)(F)F)cc2Cl)ccc1[N+](=O)[O-]
[1]
  Potency: inactive
[2]
  Potency: inactive
[3]
  Potency: inactive
[4]
  Potency: inactive
[5]
  Potency: inactive
[6]
  Potency: inactive
[7]
  Potency: inactive
[8]
  Potency: inactive
[11]
  Potency: inactive
[12]
  Potency: inactive
[13]
  Potency: inactive
[14]
  Potency: inactive
[15]
  Potency: inactive
[18]
  Potency: 26.4 µM (active) and 7.7 µM (active)
[16]
  Potency: inactive
